In PubChem BioAssay (EPA / NIEHS) one finds outcome and AC50 data, which are given here for 3 compounds.

Read-out in test [1]: Interleukin-1 alpha (IL1a), IL1A (gene 3552)
Briefly: BSK_KF3CT_IL1a: BioMAP Diversity Plus: KF3CT Assay for Interleukin-1 alpha (IL1a) Biomarker Activity (AID 2283070). Conditions: primary human keratinocytes with fibroblasts; actives raise or lower the signal. The gist of the method:
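Chemicals were dosed onto co-cultured human keratinocytes and foreskin fibroblasts, IL-1a was quantified by ELISA at 24 h, and activity was fitted in both directions relative to DMSO controls.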

Read-out in test [2]: TIMP metallopeptidase inhibitor 2 (TIMP2), TIMP2 (gene 7077)
Nature of the test: BSK_KF3CT_TIMP2: BioMAP Diversity Plus: KF3CT Assay for TIMP metallopeptidase inhibitor 2 (TIMP2) Biomarker Activity (AID 2283071). The conditions noted are these: primary human keratinocytes with fibroblasts; actives raise or lower the signal. The gist of the method: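 Cells: human keratinocytes co-cultured with foreskin fibroblasts. Treat with chemical, 24 h. Measure TIMP-2 by ELISA; fit curves bidirectionally vs DMSO baseline.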

Read-out in test [3]: C-C motif chemokine 2 (Homo sapiens) (UniProt P13500)
Nature of the test: BSK_KF3CT_MCP1: BioMAP Diversity Plus: KF3CT Assay for Monocyte Chemoattractant Protein 1 (MCP1/CCL2) Biomarker Activity (AID 2283073). The conditions noted are these: primary human keratinocytes with fibroblasts; actives raise or lower the signal. The gist of the method:
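ELISA readout of MCP-1 after 24 h chemical dosing of a human skin primary co-culture of keratinocytes and foreskin fibroblasts. Activity was fitted in both directions against DMSO.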

Read-out in test [4]: Matrix Metallopeptidase 9 (MMP9), MMP9 (gene 4318)
Nature of the test: BSK_KF3CT_MMP9: BioMAP Diversity Plus: KF3CT Assay for Matrix Metallopeptidase 9 (MMP9) Biomarker Activity (AID 2283074).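 As to AC50: MMP9 protein level quantified by ELISA in the co-culture.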 Conditions: primary human keratinocytes with fibroblasts; actives raise or lower the signal. Put shortly:
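Human keratinocyte/foreskin fibroblast co-culture; compound added; 24 h; MMP-9 by ELISA; bidirectional fit vs DMSO baseline.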

Read-out in test [5]: urokinase plasminogen activator (uPA), PLAU (gene 5328)
Briefly: BSK_KF3CT_uPA: BioMAP Diversity Plus: KF3CT Assay for urokinase plasminogen activator (uPA) Biomarker Activity (AID 2283075). Conditions: primary human keratinocytes with fibroblasts; actives raise or lower the signal. The gist of the method:
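ELISA readout of uPA, analyzed for signal gain or loss relative to DMSO, from a human primary keratinocyte–foreskin fibroblast co-culture measured 24 h after chemical treatment.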

Read-out in test [6]: CD40, CD40 (gene 958)
Briefly: BSK_LPS_CD40: BioMAP Diversity Plus: LPS Assay for CD40 Biomarker Activity (AID 2283076). Conditions: primary human HUVEC with PBMC; actives raise or lower the signal. The gist of the method: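 Cells were dosed, incubated 24 h, then assayed for CD40 by ELISA. Gain or loss of signal was analysed relative to DMSO controls. The culture paired human umbilical vein endothelium with peripheral blood mononuclear cells.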

Read-out in test [7]: E-selectin (Homo sapiens) (UniProt P16581)
Briefly: BSK_LPS_Eselectin: BioMAP Diversity Plus: LPS Assay for Eselectin Biomarker Activity (AID 2283077). Conditions: primary human HUVEC with PBMC; actives raise or lower the signal. Put shortly: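 Primary human vascular co-culture (endothelium plus PBMC) was dosed with chemical, then E-selectin quantified by ELISA at 24 h. Endpoint values derive from bidirectional curve fitting relative to DMSO.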

Read-out in test [8]: Interleukin-8 (IL8), CXCL8 (gene 3576)
Briefly: BSK_LPS_IL8: BioMAP Diversity Plus: LPS Assay for Interleukin-8 (IL8) Biomarker Activity (AID 2283078). The conditions noted are these: primary human HUVEC with PBMC; actives raise or lower the signal. The gist of the method: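 Readout is IL-8 by ELISA, taken 24 h after compounds were added to LPS-stimulated endothelial/PBMC co-cultures. Both increases and decreases relative to DMSO control were scored through bidirectional fitting.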

Test [9] is described as follows: BSK_LPS_SRB: Viability Assessment in the BioMAP Diversity Plus: LPS Assay (AID 2283079).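 Also: total protein by sulforhodamine B absorbance as a cytotoxicity measure; measured one day after compound addition; fitted in both directions against DMSO so loss or gain of signal counts.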 Conditions: primary human HUVEC with PBMC. Put shortly: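 Readout is SRB absorbance at 560 nm (0.1% stain, TCA-fixed parallel cultures) as a total-protein cytotoxicity measure. Cells: primary human umbilical vein endothelium plus peripheral blood mononuclear cells, 24 h after chemical exposure; DMSO served as baseline.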

Read-out in test [10]: Interleukin-1 alpha (IL1a), IL1A (gene 3552)
Briefly: BSK_LPS_IL1a: BioMAP Diversity Plus: LPS Assay for Interleukin-1 alpha (IL1a) Biomarker Activity (AID 2283080). The conditions noted are these: primary human HUVEC with PBMC; actives raise or lower the signal. The gist of the method:
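ELISA read-out of IL-1 alpha from a human primary vascular co-culture (endothelium plus PBMC) under LPS, sampled 24 hours post-dosing. Activity was fitted in both directions relative to DMSO controls.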

Read-out in test [11]: Monocyte Chemoattractant Protein-1 (MCP1), CCL2 (gene 6347)
Briefly: BSK_LPS_MCP1: BioMAP Diversity Plus: LPS Assay for Monocyte Chemoattractant Protein-1 (MCP1) Biomarker Activity (AID 2283081). Conditions: primary human HUVEC with PBMC; actives raise or lower the signal. Put shortly:
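Human endothelial–PBMC co-cultures were dosed with chemical, then LPS-driven MCP-1 levels were quantified by ELISA at 24 h. Activity in either direction was fitted versus DMSO negative control.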

Test [12] in a line: BSK_LPS_PGE2: BioMAP Diversity Plus: LPS Assay for Prostaglandin E2 (PGE2) Biomarker Activity (AID 2283082).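 As to AC50: secreted prostaglandin E2 measured by ELISA in LPS-stimulated co-culture.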 Conditions: primary human HUVEC with PBMC; actives raise or lower the signal. The gist of the method: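 LPS-activated HUVEC/PBMC co-culture; cmpd dosed, 24 h; PGE2 by ELISA; bidirectional fit vs DMSO; SRB (0.1%, TCA-fixed, 560 nm) in parallel plates for overt cytotox.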

Read-out in test [13]: Macrophage colony-stimulating factor (MCSF), CSF1 (gene 1435)
Briefly: BSK_LPS_MCSF: BioMAP Diversity Plus: LPS Assay for Macrophage colony-stimulating factor (MCSF) Biomarker Activity (AID 2283083). The conditions noted are these: primary human HUVEC with PBMC; actives raise or lower the signal. Put shortly:
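ELISA readout of M-CSF after 24 h compound exposure in a human endothelial/PBMC co-culture. Activity, in either direction, is fitted relative to DMSO vehicle.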

Read-out in test [14]: Tissue Factor, F3 (gene 2152)
Nature of the test: BSK_LPS_TissueFactor: BioMAP Diversity Plus: LPS Assay for Tissue Factor Biomarker Activity (AID 2283084). The conditions noted are these: primary human HUVEC with PBMC; actives raise or lower the signal. Put shortly:
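ELISA signal for cell-surface Tissue Factor (CD142) was read 24 h after compound dosing of an LPS-stimulated human endothelial–PBMC primary co-culture. Gain or loss of signal was scored relative to DMSO.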

Read-out in test [15]: Tumor necrosis factor (Homo sapiens) (UniProt P01375)
Nature of the test: BSK_LPS_TNFa: BioMAP Diversity Plus: LPS Assay for Tumour Necrosis Factor alpha (TNFa) Biomarker Activity (AID 2283085). The conditions noted are these: primary human HUVEC with PBMC; actives raise or lower the signal. Put shortly:
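Read-out is ELISA of TNFa in primary human endothelial cell–PBMC co-cultures at 24 h after compound. Activity in either direction was fitted against DMSO.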

Read-out in test [16]: Vascular cell adhesion molecule 1 (VCAM1), VCAM1 (gene 7412)
Nature of the test: BSK_LPS_VCAM1: BioMAP Diversity Plus: LPS Assay for Vascular cell adhesion molecule 1 (VCAM1) Biomarker Activity (AID 2283086). Conditions: primary human HUVEC with PBMC; actives raise or lower the signal. The gist of the method:
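HUVEC + PBMC co-culture, LPS system; compound 24 h; VCAM-1 by ELISA; bidirectional fit vs DMSO control; parallel SRB (0.1%, TCA-fixed, 560 nm) for cytotoxicity.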

Read-out in a further test: CD38, CD38 (gene 952)
Nature of the test: BSK_SAg_CD38: BioMAP Diversity Plus: SAg Assay for CD38 Biomarker Activity (AID 2283087). The conditions noted are these: primary human HUVEC with PBMC; actives raise or lower the signal. The gist of the method: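 Human HUVEC plus PBMC co-culture stimulated with superantigen; CD38 measured by ELISA 24 h after chemical dosing. Fluorescence read-out, bidirectional fit against DMSO; cytotoxicity tracked in parallel by SRB and Alamar Blue.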

Read-out in test [17]: CD40, CD40 (gene 958)
Briefly: BSK_SAg_CD40: BioMAP Diversity Plus: SAg Assay for CD40 Biomarker Activity (AID 2283088). Conditions: primary human HUVEC with PBMC; actives raise or lower the signal. Put shortly: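 Compounds were dosed onto a human primary endothelial–PBMC co-culture, and after 24 h CD40 was quantified by ELISA using a fluorescence signal. Activity in either direction was fitted relative to DMSO.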

Read-out in another test: CD69, CD69 (gene 969)
Briefly: BSK_SAg_CD69: BioMAP Diversity Plus: SAg Assay for CD69 Biomarker Activity (AID 2283089).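 As to AC50: cell surface CD69 protein quantified by ELISA with fluorescence detection.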 Conditions: primary human HUVEC with PBMC; actives raise or lower the signal. The gist of the method:
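Endothelial/PBMC co-culture; chemical added; 24 h incubation; CD69 ELISA with fluorescence detection; bidirectional fit vs DMSO.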

“And” between values parts separate entries of the source, which are not always exact repeats. Identical values can stand only once. Some structures have more than one record in an assay (separate samples or runs), and their calls can disagree. The source made the active and inactive calls. The calls were made as follows: active = hit-call score of the fitted dose curve at least 0.9, where 1 is the maximum; inactive = score below 0.9.

Sequence of Tumor necrosis factor (Homo sapiens) (P01375 whole entry, looked up): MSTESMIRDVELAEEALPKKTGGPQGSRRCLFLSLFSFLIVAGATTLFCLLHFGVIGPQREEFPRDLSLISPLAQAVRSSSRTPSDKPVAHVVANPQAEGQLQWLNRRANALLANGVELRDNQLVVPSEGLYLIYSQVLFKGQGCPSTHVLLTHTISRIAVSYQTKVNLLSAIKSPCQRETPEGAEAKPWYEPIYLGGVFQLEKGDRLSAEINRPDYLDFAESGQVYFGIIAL
Sequence of E-selectin (Homo sapiens) (P16581 whole entry, looked up): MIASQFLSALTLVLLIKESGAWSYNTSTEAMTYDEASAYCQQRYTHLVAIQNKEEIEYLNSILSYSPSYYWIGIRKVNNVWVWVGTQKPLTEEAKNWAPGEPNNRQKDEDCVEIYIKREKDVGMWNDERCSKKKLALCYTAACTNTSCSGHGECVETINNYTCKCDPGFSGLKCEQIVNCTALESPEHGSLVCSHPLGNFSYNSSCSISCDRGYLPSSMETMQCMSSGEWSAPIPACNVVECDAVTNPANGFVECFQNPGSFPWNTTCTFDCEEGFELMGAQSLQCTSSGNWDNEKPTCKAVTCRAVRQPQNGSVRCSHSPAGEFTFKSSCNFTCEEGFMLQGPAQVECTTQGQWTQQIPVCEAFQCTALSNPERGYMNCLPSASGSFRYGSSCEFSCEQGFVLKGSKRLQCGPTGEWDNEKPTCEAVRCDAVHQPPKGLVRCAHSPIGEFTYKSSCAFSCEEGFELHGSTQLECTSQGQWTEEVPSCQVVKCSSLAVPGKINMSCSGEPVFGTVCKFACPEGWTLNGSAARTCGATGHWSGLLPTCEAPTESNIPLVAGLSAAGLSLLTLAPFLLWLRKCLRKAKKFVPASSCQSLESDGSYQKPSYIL

With `O=S(=O)(Cl)C(F)(F)C(F)(F)C(F)(F)C(F)(F)C(F)(F)C(F)(F)C(F)(F)C(F)(F)F`, the outcome was “inactive” in [1]; “inactive” in test [2]; “inactive” in test [3]; “inactive” in test [5]; “inactive” with CD40, CD40 (gene 958) [6]; “inactive” in [7]. For the same compound, the outcome in [9], in test [10], in test [11], in test [13], in [14] and in [15] was inactive. The outcome in [16] is “inactive”; with CD38, CD38 (gene 952), “inactive”; with CD40, CD40 (gene 958) [17], “inactive”; with CD69, CD69 (gene 969), “inactive”. Moreover, the AC50 in test [4] is 30 µM (active) and 51.1 µM (active); in test [8], 30 µM (active); in test [12], 46.8 µM (active) and 42.8 µM (active); with CD69, CD69 (gene 969), 15 µM (active).
Turning to `C=CC(=O)OCCC(F)(F)C(F)(F)C(F)(F)C(F)(F)F`, the result in [1], in test [2], in [3], in [4], in [5] and in test [7] was inactive. For the same compound, the outcome in test [8], in test [9], in test [10], in test [11], in test [12] and in test [13] was inactive. In addition, the outcome in [14] and in test [15] was inactive. Besides, the AC50 with CD40, CD40 (gene 958) [6] was 30 µM (active) and 45.5 µM (active); in [14], 30 µM (active); in test [16] it was 32.7 µM (active) and 15.7 µM (active); with CD38, CD38 (gene 952), 47.8 µM (active) and 30 µM (active); with CD40, CD40 (gene 958) [17] it was 30 µM (active); with CD69, CD69 (gene 969), 28 µM (active) and 30.9 µM (active).
Regarding `C=C(C)C(=O)OCC(F)(F)C(F)(F)C(F)(F)C(F)F`, the outcome was “inactive” in test [1]; “inactive” in test [2]; “inactive” in test [3]; “inactive” in test [4]; “inactive” in test [5]; “inactive” in the test with CD40, CD40 (gene 958) [6]. Further, the result in [7], in [8], in [9], in test [10], in [11] and in test [12] was inactive. For the same compound, the outcome was “inactive” in test [13]; “inactive” in test [14]; “inactive” in [15]; “inactive” in test [16]; “inactive” with CD38, CD38 (gene 952); “inactive” with CD40, CD40 (gene 958) [17]. Moreover, the result with CD69, CD69 (gene 969) was inactive. For the same compound, in test [13], the AC50 is 0.646 µM (active).
